Assay [1] is described as follows: reducers of endogenous Her2 protein level, primary screen, SKBR3 breast tumor cells, AlphaScreen, ATP viability (AID 461;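 active means Her2 level under about 52% in both replicate screens, with viability over 70% of control, limit read from the data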;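 on Her2 level: lower value means less Her2 protein in the cells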;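 on viability: percent of carrier control wells set as 100% viability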). The conditions noted are these: 18-24 h, measured here: SKBR3 viability, ATP luminescence, at 10 µM.
Assay [2] concerns the target Receptor tyrosine-protein kinase erbB-2 (Homo sapiens) (UniProt P04626). The description is as above. The following applies: 18-24 h, at 10 µM, stronger effect = lower value.
Assay [3] is described as follows: SK-BR-3 cell growth inhibitors, pilot screen, 24 h, human (AID 572;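 active means viability at or below 10% of carrier control in both of two separate runs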;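 further: compound exposure lasted between 18 and 24 h rather than exactly 24 h; 100% = carrier-treated control wells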). The conditions noted are these: SK-BR-3 viability, CellTiter-Glo luminescence, at 10 µM, stronger effect = lower value.
A short description of assay [4]: HUVEC growth inhibition – cell-based, human, primary screen (AID 575;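 active means viability at or below 30% in both replicate assays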;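 further: 100% = median of untreated cell wells with 0.1% DMSO on each plate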). The following applies: HUVEC proliferation, CellTiter-Glo luminescence, 72 h; at 10 µM; stronger effect = lower value.
Assay [5] can be described thus: growth inhibitors of H69AR lung tumor, primary screen, human, duplicate replicates (AID 580;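 active means viability at or under a set limit in both replicates, limit being median viability minus 3 SD, cut at about 48% in these data, passing the limit was not always enough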;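 further: 100% = mean luminescence of untreated wells and 0% = no signal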). The conditions noted are these: H69AR lung tumor cells viability, ATP luminescence, 72 h; at 10 µM; stronger effect = lower value.
Assay [6] is described as follows: reversal of MRP1-mediated doxorubicin resistance, pilot screen, H69AR cells, doxorubicin co-treatment (AID 601;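 active means viability loss from added drug above about 55%, and viability with drug at most 40%, in both replicates, limit read from the data, passing the limit was not always enough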). The following applies: CellTiter-Glo, 72 h, at 10 µM; for differential viability (reversal): stronger effect = higher value.
Assay [7] in a line: 384-well plate pilot, post-Golgi transport modulator project, inhibition of yeast transport mutant growth (AID 636; in the data active means inhibition above about 31%). The following applies: absorbance 615 nm, about 18 h, stronger effect = higher value.
The nature of assay [8]: growth suppression of yeast trafficking mutant, preliminary HTS, modulators of trafficking downstream of Golgi apparatus project, 1536-format plate, OD 615 nm (AID 637; in the data active means inhibition above about 30%). The following applies: yeast transport mutant growth, absorbance 615 nm, 18 h; stronger effect = higher value.
Assay [9] in a line: OD615 S. cerevisiae growth inhibition, permissive medium, pilot counter-assay, permissive growth control for S. cerevisiae lifespan shortening project (AID 705;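 active means growth inhibition above 25% in both replicates, a cutoff set 3 SD above the mean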). The conditions noted are these: OD615, 24 h, at 10 µM, stronger effect = higher value.
Assay [10] can be described thus: Restrictive medium S. cerevisiae growth inhibition, OD615, pilot screen of yeast lifespan reduction project, restrictive growth control (AID 706;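 active means growth inhibition above a set limit, 3 SD over mean compound inhibition, in both replicates, cut at about 43% in these data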;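 further: modified DeaD lifespan yeast strain shifted to restrictive glucose medium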). The following applies: OD615, 48 h, at 10 µM, stronger effect = higher value.
Assay [11] can be described thus: viability gain of MRP-1-high H69AR cells under doxorubicin, pilot screen, MRP-1 activator project, CellTiter-Glo, duplicate (AID 807).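 Further: compound pretreatment 18-22 h then 72 h combined with doxorubicin; 0% = doxorubicin alone and 100% = vehicle without doxorubicin.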 The following applies: H69AR viability with doxorubicin, CellTiter-Glo luminescence; at 10 µM; stronger effect = higher value.
Assay [12] is described as follows: growth suppression of beta-catenin knockout HCT116, pilot screen, human colon tumor cells (AID 823;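 active means cell viability at or below a set limit in both duplicate runs, the limit being the all-compound median minus 4 SD, cut at about 23% in these data, passing the limit was not always enough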;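 further: 0% = wells killed by 20 µM Hyamine and 100% = untreated DMSO cell wells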). The following applies: CellTiter-Glo, 60 h, at 10 µM, stronger effect = lower value.
A short description of assay [13]: growth suppression of PTEN-deleted HCT116, pilot screen, cell-based, HCT116 clonal line, CellTiter-Glo (AID 824;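 active means viability at or below 27.92% in each of two runs, the all-compound median minus 4 SD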;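 further: 0% = 20 µM Hyamine control and 100% = vehicle cell control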). The following applies: 60 h, at 10 µM, stronger effect = lower value.
Assay [14] in a line: inhibitors of the yeast RAM network, pilot screen, dse1pr::URA3 reporter, 5-FOA selection (AID 869;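 active means inhibition over a set limit, the all-compound mean plus 3 SD, in both replicate runs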;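 further: 0% = DMSO wells with no growth and 100% = 10 µM 1-NA-PP1 with full growth; RAM network block rescues cells from 5-FOA so hits raise OD615 growth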). The following applies: S. cerevisiae dse1pr::URA3 5-FOA growth, OD615, 2 d; at 10 µM; stronger effect = higher value; strain carries analog-sensitive mutant Cbk1 kinase.
Assay [15] is described as follows: RAM signaling pathway blockade in yeast – S. cerevisiae, Pdr1DBD-CYC8 efflux-inhibited sensitized strain, primary screen (AID 1298;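 active means RAM network inhibition above 8.4% in each of two replicates, 3 SD over the compound average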;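 further: 0% = DMSO untreated cells without growth and 100% = 10 µM 1-NA-PP1 full growth; higher means more yeast growth rescued from 5-FOA killing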). The following applies: S. cerevisiae cbk1-as DSE1-URA3 strain, 5-FOA growth OD615, 2 d; at 50 µM; stronger effect = higher value.
Where [16] appears, read: H69AR cells + 2 uM doxorubicin, measured here: viability with 2 uM doxorubicin, stronger effect = lower value.
Setting [17] is: H69AR cells, compound alone cytotoxicity.

Records with an inconclusive call do not appear. Active and inactive are the calls of the source.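 How the source made its calls, unless noted: active means viability increase at or above a cutoff of the median across tested compounds plus 3 SD (cut at about 8.5% in these data, passing the limit was not always enough); inconclusive means some gains above the cutoff, reason not given; inactive means the rest.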

Sequence of Receptor tyrosine-protein kinase erbB-2 (Homo sapiens) (P04626 whole entry, looked up): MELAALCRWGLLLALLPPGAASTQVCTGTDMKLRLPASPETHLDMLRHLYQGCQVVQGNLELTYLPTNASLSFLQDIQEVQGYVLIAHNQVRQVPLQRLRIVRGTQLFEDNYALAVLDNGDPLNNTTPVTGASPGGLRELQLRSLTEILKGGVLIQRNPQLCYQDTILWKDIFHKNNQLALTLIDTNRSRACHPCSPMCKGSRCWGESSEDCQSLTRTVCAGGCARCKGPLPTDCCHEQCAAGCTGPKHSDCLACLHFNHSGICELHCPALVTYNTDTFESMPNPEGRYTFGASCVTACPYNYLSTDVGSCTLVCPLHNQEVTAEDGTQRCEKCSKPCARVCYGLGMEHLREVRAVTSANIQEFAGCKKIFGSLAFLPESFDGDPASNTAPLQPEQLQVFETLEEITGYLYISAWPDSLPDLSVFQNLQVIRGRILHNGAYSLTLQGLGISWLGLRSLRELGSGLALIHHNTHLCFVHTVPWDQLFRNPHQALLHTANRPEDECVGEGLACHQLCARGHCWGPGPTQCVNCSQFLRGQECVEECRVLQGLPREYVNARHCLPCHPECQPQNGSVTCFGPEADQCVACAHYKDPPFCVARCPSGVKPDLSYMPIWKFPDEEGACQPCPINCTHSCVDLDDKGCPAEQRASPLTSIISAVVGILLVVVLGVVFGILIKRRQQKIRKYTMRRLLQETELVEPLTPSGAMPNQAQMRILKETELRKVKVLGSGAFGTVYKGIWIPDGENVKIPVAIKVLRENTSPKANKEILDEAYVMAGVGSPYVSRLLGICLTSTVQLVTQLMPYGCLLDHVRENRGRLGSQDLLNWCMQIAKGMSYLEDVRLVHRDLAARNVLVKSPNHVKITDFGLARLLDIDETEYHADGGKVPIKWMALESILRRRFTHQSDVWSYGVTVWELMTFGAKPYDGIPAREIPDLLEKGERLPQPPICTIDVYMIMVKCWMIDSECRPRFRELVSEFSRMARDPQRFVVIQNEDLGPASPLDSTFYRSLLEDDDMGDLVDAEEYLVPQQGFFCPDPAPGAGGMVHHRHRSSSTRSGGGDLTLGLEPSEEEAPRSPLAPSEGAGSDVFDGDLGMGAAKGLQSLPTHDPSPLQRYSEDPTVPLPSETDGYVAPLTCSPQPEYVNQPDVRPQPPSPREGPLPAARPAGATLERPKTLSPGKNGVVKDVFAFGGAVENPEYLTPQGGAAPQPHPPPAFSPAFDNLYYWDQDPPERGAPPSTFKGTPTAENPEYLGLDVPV

With `CC1=C(C(=O)OC2CCCC2)C(c2ccc(C)o2)C2=C(CC(c3cccs3)CC2=O)N1` (stereo not drawn), the viability is 148% in assay [1]; 148% (inactive) in assay [3]; 75.1% (inactive) in assay [4]; 74.8% (inactive) in assay [5]; 61.5% in assay [6] (setting [16]); 74.8% in assay [6] (setting [17]). Moreover, the viability in assay [12] is 46.3% (inactive); in [13] it was 58.9% (inactive). In addition, the Her2 level in assay [2] is 108% (inactive). In addition, in assay [6] (H69AR cells + 2 uM doxorubicin), the differential viability (reversal) is 13.3% (inactive). The inhibition in assay [7] is -1.17% (inactive); in [8], -11% (inactive); in assay [14] it was 1.68% (inactive). The growth inhibition in assay [9] was -3.79% (inactive); in assay [10], -19.9% (inactive). Besides, the viability increase in assay [11] is -4.36% (inactive). Besides, the RAM network inhibition in [15] was 2.7% (inactive).

Consider `Cc1cccc(C2CC(c3ccccc3)Nc3nc(N)nn32)c1` (stereo not drawn), for which the viability is 92% in assay [1]; 92% (inactive) in assay [3]; 92.7% (inactive) in assay [4]; 108% (inactive) in assay [5]; 99.5% in assay [6] (setting [16]); 108% in [6] (setting [17]). The viability in assay [12] was 99.8% (inactive); in [13] it was 88.2% (inactive). Moreover, the Her2 level in [2] was 94.5% (inactive). Further, in [6] (H69AR cells + 2 uM doxorubicin), the differential viability (reversal) is 8.54% (inactive). Besides, the results for the inhibition in [7], in assay [8] and in assay [14] were -4.13% (inactive), 1.15% (inactive) and -0.64% (inactive), respectively. In addition, the growth inhibition in [9] was 1.73% (inactive); in assay [10], 3.52% (inactive). The viability increase in assay [11] was -0.5% (inactive). Further, the RAM network inhibition in [15] was 0.21% (inactive).

For the molecule `Clc1ccc(Nc2ncnc3c2cnn3-c2ccccc2)cc1`, the viability in [1] was 116%; in [3] it was 116% (inactive); in assay [4], 86% (inactive); in assay [5] it was 78.7% (inactive); in assay [6] (setting [16]) it was 71.4%; in [6] (setting [17]), 78.7%. The viability in assay [12] was 81.7% (inactive); in assay [13] it was 74.8% (inactive). Further, the Her2 level in assay [2] was 90.5% (inactive). Also, the differential viability (reversal) in assay [6] (H69AR cells + 2 uM doxorubicin) was 7.29% (inactive). Also, the results for the inhibition in [7], in assay [8] and in assay [14] were -4% (inactive), 0% (inactive) and 0.855% (inactive), respectively. Moreover, the growth inhibition was -10.8% (inactive) in assay [9] and -13.1% (inactive) in assay [10]. Further, the viability increase in [11] was -2.81% (inactive). The RAM network inhibition in [15] is -0.47% (inactive).

Turning to `COc1ccc(N2CCN(CCNC(=O)CCS(=O)(=O)c3cccc4nsnc34)CC2)cc1`, the viability was 90% in assay [1]; 90% (inactive) in [3]; 99.9% (inactive) in assay [4]; 103% (inactive) in assay [5]; 91.6% in assay [6] (setting [16]); 103% in assay [6] (setting [17]). Further, the results for the viability in assay [12] and in assay [13] were 98.5% (inactive) and 95.2% (inactive), respectively. The Her2 level in [2] was 97% (inactive). Moreover, the differential viability (reversal) in assay [6] (H69AR cells + 2 uM doxorubicin) was 11.1% (inactive). The inhibition in assay [7] was -6.58% (inactive); in [8], -0.16% (inactive); in assay [14] it was 0.835% (inactive). The figures for the growth inhibition in assay [9] and in [10] were 0.45% (inactive) and 4.11% (inactive), respectively. In addition, the viability increase in [11] was -1.51% (inactive). Besides, in [15], the RAM network inhibition was 5.62% (inactive).

`Cc1nnc(SCC(=O)Nc2sc3c(c2C#N)CCCC3)[nH]c1=O`: the viability in assay [1] was 95.5%; in [3] it was 95.5% (inactive); in assay [4] it was 88.3% (inactive); in assay [5], 102% (inactive); in [6] (setting [16]), 97.4%; in assay [6] (setting [17]), 102%. The viability is 103% (inactive) in [12] and 101% (inactive) in assay [13]. The Her2 level in assay [2] was 91.5% (inactive). Also, the differential viability (reversal) in assay [6] (H69AR cells + 2 uM doxorubicin) is 4.41% (inactive). Also, the results for the inhibition in assay [7], in [8] and in [14] were -3.38% (inactive), -4.83% (inactive) and 0.455% (inactive), respectively. Besides, the growth inhibition was 1.05% (inactive) in assay [9] and 10.9% (inactive) in [10]. The viability increase in assay [11] was -2.28% (inactive). The RAM network inhibition in [15] is 3.34% (inactive).

As for `CC(=O)NC(CCS(C)(=O)=O)C(=O)Nc1cccc2ccccc12` (stereo not drawn), the viability in assay [1] is 108%; in [3], 108% (inactive); in assay [4], 94% (inactive); in [5], 87.5% (inactive); in [6] (setting [16]), 97.7%; in assay [6] (setting [17]), 87.5%. The viability is 103% (inactive) in assay [12] and 88.3% (inactive) in [13]. Besides, in assay [2], the Her2 level was 102% (inactive). Further, the differential viability (reversal) in [6] (H69AR cells + 2 uM doxorubicin) is -10.2% (inactive). The inhibition in assay [7] was -1.87% (inactive); in [8] it was -5.5% (inactive); in [14], 1.77% (inactive). For the same molecule, the growth inhibition in assay [9] was -12.6% (inactive); in assay [10], -14.3% (inactive). In addition, in assay [11], the viability increase was -2.44% (inactive). Further, the RAM network inhibition in [15] is 8.64% (inactive).

`CCOC(=O)C1=C(C)NC(=O)NC1c1ccc(Br)s1` (stereo not drawn): the viability was 119% in assay [1]; 119% (inactive) in assay [3]; 103% (inactive) in assay [4]; 108% (inactive) in assay [5]; 83.5% in assay [6] (setting [16]); 108% in [6] (setting [17]). Also, the results for the viability in assay [12] and in assay [13] were 92.8% (inactive) and 89.7% (inactive), respectively. Moreover, the Her2 level in assay [2] was 102% (inactive). The differential viability (reversal) in [6] (H69AR cells + 2 uM doxorubicin) is 24.9% (inactive). Further, the figures for the inhibition in assay [7], in assay [8] and in assay [14] were -6.53% (inactive), 4.03% (inactive) and 0.86% (inactive), respectively. Moreover, the growth inhibition in assay [9] is -10.5% (inactive); in assay [10] it was -15.3% (inactive). Moreover, the viability increase in assay [11] is -0.63% (inactive). The RAM network inhibition in [15] is 3.71% (inactive).

For the molecule `COc1ccc(-c2nc(C)c(C(C)=O)n2O)cc1OC`, the viability in assay [1] is 89%; in assay [3], 89% (inactive); in [4], 91% (inactive); in assay [5], 94.9% (inactive); in assay [6] (setting [16]), 85.3%; in [6] (setting [17]), 94.9%. Besides, the viability is 96.5% (inactive) in [12] and 90.1% (inactive) in assay [13]. In addition, in assay [2], the Her2 level was 112% (inactive). Moreover, the differential viability (reversal) in [6] (H69AR cells + 2 uM doxorubicin) is 9.6% (inactive). Moreover, the results for the inhibition in assay [7], in assay [8] and in [14] were -2.05% (inactive), -8.33% (inactive) and 1.42% (inactive), respectively. The growth inhibition in [9] is -5.41% (inactive); in assay [10] it was 6.06% (inactive). Moreover, the viability increase in [11] is -1.91% (inactive). Further, the RAM network inhibition in assay [15] was 2.4% (inactive).

`O=C(NCc1ccccc1)C1CCN(S(=O)(=O)c2cccc3cccnc23)CC1`: the viability in assay [1] was 96.5%; in [3], 96.5% (inactive); in assay [4], 99% (inactive); in [5], 98.2% (inactive); in assay [6] (setting [16]) it was 95.4%; in [6] (setting [17]) it was 98.2%. For the same molecule, the viability in [12] is 99.2% (inactive); in assay [13], 96.3% (inactive). The Her2 level in assay [2] was 104% (inactive). Moreover, the differential viability (reversal) in assay [6] (H69AR cells + 2 uM doxorubicin) was 2.76% (inactive). Also, the inhibition was 0.67% (inactive) in assay [7], -2.79% (inactive) in assay [8] and 1.52% (inactive) in [14]. The growth inhibition in [9] is 0.255% (inactive); in assay [10], -4.87% (inactive). In addition, the viability increase in assay [11] was -2.29% (inactive). The RAM network inhibition in [15] is -0.57% (inactive).
